# Measured values reported in PubChem BioAssay (NCATS).
# Activity calls are given as the source filed them. Where a call stands in place of a potency, no number is given. Calls come from the whole dose curve; as a rule, active = well fitted inhibition curve with a large enough effect; inconclusive = small, poorly fitted or top-dose-only effect; inactive = no such curve, though single readings can be large or run the other way.
# Experiment: qHTS assay for measurement of the activity of small molecule inhibitors on Zika virus induced Caspase-3 activity in human astrocytoma cells (AID 1224859)
# Conditions: SNB-19 ZIKV-induced caspase-3/7, luminescence, 6 h; series mostly up to 45.7 µM
# Text: National Center for Advancing Translational Sciences [NCATS]
# Johns Hopkins University School of Medicine
# Increase in the Caspase-3 activity indicates an activation of apoptosis cell death pathway caused by Zika virus infection in certain types of neuronal cells including human neural progenitor cells (hNPCs), astrocytes, and astrocytoma cell line (SNB-19). This cell-based caspase-3 activity assay measures the increased caspase-3 activity in the astrocytoma cell line (SNB-19) after a 6-hour Zika virus infection with a luminescence readout. A decrease in the luminescence signal in this assay by small molecule treatment indicates an inhibitory effect of that small molecule on the Zika virus induced caspase-3 activity that may correlate with its effect on reduction of Zika virus caused cell death.
# The medium for SNB-19 cells is composed of RPMI 1640 (ATCC, Cat.# 30-2001), 10% fetal bovine serum (FBS) (GE healthcare Life Sciences, Cat.# SH30071.03), and 1% Pen/Strep (Gibco, Cat.# 15140-122). A Caspase-Glo 3/7 assay kit (catalog number G8092; Promega, Madison, WI) was used to detect caspase-3 activity induced by Zika virus infection in human cells. The reagent mixture was reconstituted as described in the protocol from the manufacturer. Polystyrene tissue culture treated and PDL coated white plates were obtained from Greiner Bio-One (Monroe, NC). Cells were seeded in 384- or 1536-well assay plates and cultured at 37 C with 5% CO2 for 16 to 20 hours. The typical cell seeding density in the 1536-well plate assay is 250 cells/well in 3ul medium for SNB-19 cells in tissue culture treated plates. Compounds were added to cells and incubated for one hour before addition of ZIKV solution to cells (2 FFU/cell). After incubation at 37 C with 5% CO2 for 6 hours, the reagent mixture of Caspase-Glo 3/7 assay kit was added to each well, followed by incubation at room temperature for 30 minutes. The luminescence intensity of the assay plates was measured using a ViewLux plate reader (PerkinElmer). Data were normalized by using the cell-containing wells without ZIKV as a negative control (0% induction of caspase 3/7 activity) and wells containing ZIKV infected cells (Caspase-3 activity induced) as a positive control (100% induction of caspase 3 activity). The percentage inhibitions of the increased Caspase-3 activity by small molecule inhibitors were then calculated.
# Potency is the fitted concentration of half-maximal effect.
row,Compound,Potency
1,Cc1csc(-c2nnc(Nc3ccc(Oc4ncccc4-c4ccnc(N)n4)cc3)c3ccccc23)c1,inactive
2,O=S(=O)(O)c1ccc2cc(N=Nc3cc(S(=O)(=O)O)c4cccnc4c3O)ccc2c1,inactive
3,C[C@@H]1[C@H](O)[C@@H](C)C=CC=CC=CC=CC=CC=CC=C[C@H](O[C@@H]2O[C@H](C)[C@H](O)[C@H](N)[C@@H]2O)C[C@@H]2O[C@](O)(C[C@@H](O)C[C@@H](O)[C@H](O)CC[C@@H](O)C[C@@H](O)CC(=O)O[C@H]1C)C[C@H](O)[C@@H]2C(=O)O,inactive
4,NC1(C(=O)N[C@@H](CCO)c2ccc(Cl)cc2)CCN(c2ncnc3[nH]ccc23)CC1,inactive
5,O=c1[nH]c(=O)n([C@H]2C[C@@H](O)[C@@H](CO)O2)cc1C(F)(F)F,inactive
6,C[C@@H](N)c1ccc(C(=O)Nc2ccnc3[nH]ccc23)cc1,inactive
7,CCOC(=O)[C@H](CCc1ccccc1)N[C@@H](C)C(=O)N1CCCC1C(=O)O (stereo not given in full),inactive
8,Cc1nc2c([nH]1)CCN(C(=O)c1ccc(NC(=O)c3ccccc3-c3ccccc3)cc1)c1ccccc1-2,inactive
9,O=C(Nc1cccc(Cl)c1)Nc1ncc(CCNc2ncnc3ccsc23)s1,inactive
10,CC[C@@H]([C@H](C)O)n1ncn(-c2ccc(N3CCN(c4ccc(OCC5CO[C@@](Cn6cncn6)(c6ccc(F)cc6F)C5)cc4)CC3)cc2)c1=O (stereo not given in full),inactive
11,COc1c(C)cnc(Cn2cnc3c(Cl)nc(N)nc32)c1C,inactive
12,CC(=O)N1CCN(c2ccc(OCc3nn(C)c(C)c3-c3cccc4c(CCCOc5cc(C)c(Cl)c(C)c5)c(C(=O)O)n(Cc5cccnc5)c34)cc2)CC1,inactive
13,OC[C@H]1O[C@@H](O[C@H]2[C@@H](O)[C@@](O)(CO)O[C@@H]2CO)[C@H](O)[C@@H](O)[C@@H]1O,inactive
14,CCC[C@H](N[C@@H](C)C(=O)N1[C@@H]2CCCC[C@H]2C[C@H]1C(=O)O)C(=O)OCC,inactive
15,N#CC(=C1Nc2ccccc2S1)c1ccnc(OCc2ccc(CN3CCOCC3)cc2)n1,inactive
16,CC(O)=C(C#N)C(=O)Nc1ccc(C(F)(F)F)cc1,1.18 µM (active)
17,O=C(O)C1=CC(O)C(O)[C@H](O)C1 (stereo not given in full),inactive
18,CCCCC(C=O)NC(=O)C(CC(C)C)NC(=O)OCc1ccccc1 (stereo not given),inactive
19,CCNC(=O)c1noc(-c2cc(C(C)C)c(O)cc2O)c1-c1ccc(CN2CCOCC2)cc1,inactive
20,OC[C@H]1O[C@@H](OCCc2ccc(O)cc2)[C@H](O)[C@@H](O)[C@H]1O,inactive

row,Compound,Potency
1,COc1ccc(CCC(=O)Nc2nc3ccc(Cl)cc3s2)cc1OC,inactive
2,Cc1cc(CS(=O)(=O)c2ccccc2)cc(OCc2ccc(CN3CCC[C@H]3CO)cc2)c1,inactive
3,CC(C)CN(C[C@@H](O)[C@H](Cc1ccccc1)NC(=O)O[C@H]1CO[C@H]2OCC[C@H]21)S(=O)(=O)c1ccc(N)cc1,inactive
4,CN[C@H]1[C@@H](O[C@@H]2[C@H](O[C@@H]3[C@@H](O)[C@@H](O)[C@@H](N=C(N)N)[C@@H](O)[C@@H]3N=C(N)N)O[C@H](C)[C@@]2(O)C=O)O[C@@H](CO)[C@@H](O)[C@H]1O,inactive
5,CC(C)Oc1cc(Nc2nc(N[C@@H](C)c3ccc(F)cn3)ncc2Cl)[nH]n1,inactive
6,CCCCN(CCCC)CC(O)c1cc(Cl)cc2c1-c1ccc(Cl)cc1C2=Cc1ccc(Cl)cc1 (stereo not given),inactive
7,O=C(O)CCC=CCC[C@@H]1[C@H](N2CCCCC2)[C@@H](O)C[C@@H]1OCc1ccc(-c2ccccc2)cc1,inactive
8,CN(C)N=Nc1nc[nH]c1C(N)=O,inactive
9,CC(C)CN(C[C@H](O)[C@H](Cc1ccccc1)NC(=O)O[C@H]1CCOC1)S(=O)(=O)c1ccc(N)cc1,inactive
10,CCCCCCCCCCCCCCCC(=O)O[C@H]1[C@@H](O)[C@@H](O)[C@@H]([C@H](NC(=O)[C@@H]2C[C@@H](CCC)CN2C)[C@H](C)Cl)O[C@@H]1SC,inactive
11,CN(C)CC[C@H](CSc1ccccc1)Nc1ccc(S(=O)(=O)NC(=O)c2ccc(N3CCN(Cc4ccccc4-c4ccc(Cl)cc4)CC3)cc2)cc1[N+](=O)[O-],inactive
12,Cc1cc(C(C)Nc2ccccc2)c2nc(N3CCOCC3)cc(=O)n2c1 (stereo not given),inactive
13,NC(=O)c1noc([C@H](CCCC2CCCCC2)CC(=O)NO)n1,inactive
14,CCN(CC)CCCCNc1nc2cc(Cl)c(Cl)cc2nc1-c1ccc(-c2cccs2)s1,inactive
15,CN(C(Cc1ccc(OS(=O)(=O)c2cccc3cnccc23)cc1)C(=O)N1CCN(c2ccccc2)CC1)S(=O)(=O)c1cccc2cnccc12 (stereo not given),inactive
16,C#CCN(C)CC1=Cc2ccccc2Oc2ccccc21,inactive
17,COc1cc2nccc(Oc3ccc(NC(=O)Nc4ccc(F)cc4F)c(F)c3)c2cc1OC,inactive
18,CC(C)C[C@@H](N)[C@H](O)C(=O)N[C@H](C(=O)N[C@H](C(=O)N[C@@H](CC(=O)O)C(=O)O)C(C)C)C(C)C,inactive
19,Cc1nc(NC(=O)N2CCC[C@@H]2C(N)=O)sc1-c1csc(C(C)(C)C)n1,inactive
20,CCCCC[C@H](O)C=C[C@H]1[C@H](O)CC(=O)[C@H]1CC=CCCCC(=O)O,inactive
